Screening results deposited in PubChem BioAssay by several laboratories.
CSC inhib – cancer stem cell viability inhibitors, primary screen, luminescence. cancer stem cell-like cells viability. inhibition, % at 7.5 µM. 300,000 tested, 1.1% active; in the data active means inhibition above about 75%; tested in HMLE shEcad cells
Mdm2-MdmX inh – inhibitors of human Mdm2-MdmX association, primary screen, cell-based, luminescence, split luciferase, SaOS-2, uHTS; SaOS-2 split-luciferase Mdm2/MdmX complementation; inhibition, % at 8 µM; 330,000 tested, 3% active; AID 485346, 2010;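 active means inhibition of at least 50% at 8 µM in the primary screen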
Target sequence (O15151 whole entry, looked up): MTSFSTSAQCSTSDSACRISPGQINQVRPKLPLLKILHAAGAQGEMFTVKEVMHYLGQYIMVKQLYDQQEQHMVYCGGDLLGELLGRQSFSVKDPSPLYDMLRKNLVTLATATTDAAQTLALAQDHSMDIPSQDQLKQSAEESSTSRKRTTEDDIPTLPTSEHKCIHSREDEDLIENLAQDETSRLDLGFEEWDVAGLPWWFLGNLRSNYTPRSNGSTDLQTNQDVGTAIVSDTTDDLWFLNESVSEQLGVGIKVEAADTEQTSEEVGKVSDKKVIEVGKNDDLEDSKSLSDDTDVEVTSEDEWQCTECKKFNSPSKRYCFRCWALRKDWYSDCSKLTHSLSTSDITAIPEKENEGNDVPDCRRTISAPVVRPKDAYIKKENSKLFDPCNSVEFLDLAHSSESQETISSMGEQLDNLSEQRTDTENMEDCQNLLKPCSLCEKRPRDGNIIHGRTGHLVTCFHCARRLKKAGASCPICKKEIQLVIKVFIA
Target sequence (Q00987 whole entry, looked up): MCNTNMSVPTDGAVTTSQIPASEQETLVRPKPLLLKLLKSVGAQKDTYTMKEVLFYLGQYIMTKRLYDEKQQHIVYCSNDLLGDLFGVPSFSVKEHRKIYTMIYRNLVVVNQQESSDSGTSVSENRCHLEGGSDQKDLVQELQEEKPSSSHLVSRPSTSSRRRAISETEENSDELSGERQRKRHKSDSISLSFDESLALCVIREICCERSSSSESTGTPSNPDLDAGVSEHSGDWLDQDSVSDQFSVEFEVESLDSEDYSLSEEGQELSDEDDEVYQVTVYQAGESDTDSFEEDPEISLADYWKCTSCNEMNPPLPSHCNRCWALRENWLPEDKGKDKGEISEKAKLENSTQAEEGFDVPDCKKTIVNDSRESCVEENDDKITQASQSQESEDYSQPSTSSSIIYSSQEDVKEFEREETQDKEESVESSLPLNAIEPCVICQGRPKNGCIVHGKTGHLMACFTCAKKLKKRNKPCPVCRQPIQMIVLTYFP
aSyn 5UTR inh – MLPCN primary screen, SNCA 5' untranslated region; alpha-synuclein 5'UTR reporter, inhibitor activity; inhibition, % (tested at 7.5 µM); 300,000 tested, 0.82% active; AID 1813, 2009; in the data active means inhibition above about 60%;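 further: H4 neuroglioblastoma cells stably carrying SNCA 5'UTR luciferase fusion; 0% = DMSO wells and 100% = positive control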
Bfl-1 A1 inh – caspase 3/7 activation in MEF A1-2A-BIM cells, primary screen, A1 inhibitor project, cell-based, luminescence, HTS; Caspase-Glo 3/7 luminescence, 3 h; percent of clofoctol response, vehicle zero; caspase activation, % (concentration not given with the values); 330,000 tested, 0.066% active; AID 2462, 2010;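 active means over half of replicate activation scores above 10%, or exactly half above 10 with the replicate mean above 10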
Beta apoptosis – inhibitors of cytokine-induced beta cell apoptosis, primary screen, luminescence; INS-1E cytokine-induced death, ATP luminescence, 48 h; percent of positive-control rescue, neutral wells zero; protection from apoptosis, % (no concentration beside the values); 300,000 tested, 0.8% active; AID 435005, 2010;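 active means Every replicate reaches about 75%, or at least half do and their mean reaches it too, limit read from the data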;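 further: 0% = cytokine-treated negative control wells and 100% = positive control rescue; higher means more ATP so stronger rescue from cytokine killing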
* = called active by the depositor. Rows were chosen to be rich in hits. Some 4.1% of all compounds tested hit in one or more screens of this group.

For CC(=O)n1cc(CO)c2ccccc21 the results were CSC inhib -5.5, Mdm2-MdmX inh 16.0, aSyn 5UTR inh 3.4 and Bfl-1 A1 inh 1.1.
Screening Cc1cc(C(=O)NNc2ccc(F)cc2)no1 returned CSC inhib 96.3*, Mdm2-MdmX inh 6.2, aSyn 5UTR inh 25.6, Bfl-1 A1 inh -0.4 and Beta apoptosis -3.2.
COc1cc2ccccc2cc1C(=O)N1CCN(C(C)=O)CC1 was read as CSC inhib -6.7, Mdm2-MdmX inh 15.9, aSyn 5UTR inh -12.6, Bfl-1 A1 inh 0.4 and Beta apoptosis -4.4.
`CSCCC(NC(=O)COc1ccccc1)C(=O)N1CCOCC1` (stereo not drawn) gave CSC inhib -7.9, Mdm2-MdmX inh 6.8, Bfl-1 A1 inh 0.8 and Beta apoptosis -2.6.
For COc1cccc(CC(=O)OCC(=O)NNC(=O)c2ccc(Br)cc2)c1 the results were Mdm2-MdmX inh -3.5, Bfl-1 A1 inh 0.1 and Beta apoptosis -2.1.
O=C(O)/C=C\C(=O)Nc1ccc(N2CCN(c3ccc(Cl)c(Cl)c3)CC2)cc1 was read as CSC inhib 85.2*, Mdm2-MdmX inh -11.1, aSyn 5UTR inh -19.0, Bfl-1 A1 inh 0.2 and Beta apoptosis 5.7.
Screening Cc1ccc(-c2[nH]ncc2/C=N/n2c(COc3ccccc3C)nc3ccccc3c2=O)cc1 returned CSC inhib -7.9, Mdm2-MdmX inh 29.7, aSyn 5UTR inh 4.8, Bfl-1 A1 inh 1.8 and Beta apoptosis 93.1*.
Screening O=C(NCC1CCCO1)C(=O)N/N=C/c1c(F)cccc1Cl (stereo not drawn) returned Mdm2-MdmX inh -6.4, aSyn 5UTR inh 19.8, Bfl-1 A1 inh 1.1 and Beta apoptosis -6.6.
COc1ccc(CNC(=O)c2ccccc2SCC(=O)N2CCCC2)cc1OC was read as CSC inhib -4.5, Mdm2-MdmX inh 4.1, aSyn 5UTR inh -19.2, Bfl-1 A1 inh 0.6 and Beta apoptosis 0.8.
For CC(=O)c1cccc(NC(=O)CSc2nc3ccccc3c(=O)n2CCCN2CCOCC2)c1 the results were CSC inhib -1.7, Mdm2-MdmX inh -0.4, Bfl-1 A1 inh -0.3 and Beta apoptosis -1.6.
For CCOc1ccc(C2=Nn3c(nnc3-c3ccc(OC)cc3)SC2)cc1 the results were CSC inhib 49.3, aSyn 5UTR inh 84.3*, Bfl-1 A1 inh -0.2 and Beta apoptosis 16.9.
`CC(C)(C)NC(=O)CN(C(=O)c1snc(C(=O)NC2CCCCC2)c1N)c1ccccc1F` gave CSC inhib 1.4, Mdm2-MdmX inh 25.6, aSyn 5UTR inh 4.8, Bfl-1 A1 inh 0.8 and Beta apoptosis -6.7.
For O=C(Nc1cccnc1)c1ccc(COc2ccccc2Br)cc1 the results were CSC inhib 90.0*, Mdm2-MdmX inh 6.8, aSyn 5UTR inh -7.0, Bfl-1 A1 inh 1.1 and Beta apoptosis 2.2.
Screening Cc1cn2c(=O)c(C(=O)N3CCN(c4ccccc4)CC3)cnc2s1 returned CSC inhib 8.4, Mdm2-MdmX inh 12.1, aSyn 5UTR inh -20.6, Bfl-1 A1 inh 0.6 and Beta apoptosis -1.1.
Screening Cc1sc(-n2c(C)cc(/C=C3\SC(=S)NC3=O)c2C)c(C#N)c1C returned CSC inhib 78.8*, Mdm2-MdmX inh 17.4, aSyn 5UTR inh -22.2, Bfl-1 A1 inh 2.9 and Beta apoptosis -5.7.
`CN1CCN(c2ccc(S(=O)(=O)N3CCCCC3)cc2NC(=O)/C=C/c2ccc(OC(F)F)cc2)CC1` gave CSC inhib -19.4, Mdm2-MdmX inh 38.5, aSyn 5UTR inh -33.6, Bfl-1 A1 inh 2.1 and Beta apoptosis 2.8.
Screening CC(Oc1ccc2c(-c3ccccc3)cc(=O)oc2c1)C(=O)N1CCC[C@@H]1C(N)=O (stereo partly drawn) returned CSC inhib -12.8, Mdm2-MdmX inh -12.3, aSyn 5UTR inh -52.0, Bfl-1 A1 inh 1.2 and Beta apoptosis -4.2.
Screening CCCn1c(N)c(C(=O)CSc2nnc(-c3cccs3)n2C2CC2)c(=O)[nH]c1=O returned Mdm2-MdmX inh 12.9.
Screening O=C(O)c1ccc(NC(=O)c2ccco2)c(NC(=O)c2ccco2)c1 returned Mdm2-MdmX inh 9.9, aSyn 5UTR inh 1.4, Bfl-1 A1 inh -0.3 and Beta apoptosis -1.5.
`Cc1ccc(/C=C/C(=O)c2cc(Br)ccc2OC(=O)c2ccco2)cc1` gave CSC inhib 93.3*, Mdm2-MdmX inh 39.5, aSyn 5UTR inh -94.2, Bfl-1 A1 inh 1.6 and Beta apoptosis 8.2.
`O=c1c2c(nc3c(-c4ccc(Cl)cc4)c[nH]n13)CCCC2` gave Mdm2-MdmX inh 42.0, aSyn 5UTR inh 66.0*, Bfl-1 A1 inh -0.2 and Beta apoptosis 92.7*.
Screening CN(C)CCCN(C(=O)CCc1ccccc1)c1nc2ccc(F)cc2s1 returned Mdm2-MdmX inh 18.3, aSyn 5UTR inh -70.3, Bfl-1 A1 inh 0.4 and Beta apoptosis 1.1.
For CCC1CCCCN1CCCNC(=O)CN1C(=O)COc2ccccc21 (stereo not drawn) the results were CSC inhib -9.5, Mdm2-MdmX inh -11.0, aSyn 5UTR inh -19.5, Bfl-1 A1 inh -0.3 and Beta apoptosis -3.5.
Screening Cc1[nH][nH]c(=O)c1C(c1c(C)[nH][nH]c1=O)c1cn(Cc2ccc(Cl)c(Cl)c2)c2ccccc12 returned CSC inhib 67.1, aSyn 5UTR inh 90.3*, Bfl-1 A1 inh -1.0 and Beta apoptosis -8.3.
For Nc1nc(-c2ccccn2)nc(N)c1Cc1ccc(Cl)cc1Cl the results were CSC inhib -10.2, Mdm2-MdmX inh 39.5, aSyn 5UTR inh 30.1, Bfl-1 A1 inh -0.1 and Beta apoptosis 95.5*.
`O=C(CN1CCN(c2ccc(O)cc2)CC1)Nc1ccc(SC(F)F)cc1` gave CSC inhib 133.7*, Mdm2-MdmX inh 20.3, aSyn 5UTR inh 42.1, Bfl-1 A1 inh -0.4 and Beta apoptosis 6.0.
CC(=O)N(Cc1c(C)nn(-c2ccccc2)c1Cl)c1ccc(Cl)cc1 was read as CSC inhib -12.2, Mdm2-MdmX inh -5.6, aSyn 5UTR inh -6.4 and Bfl-1 A1 inh 0.7.
For COc1ccccc1NC(=O)C(C)N(C)Cc1ccc(Cl)s1 (stereo not drawn) the results were CSC inhib 12.2, Mdm2-MdmX inh -3.5, aSyn 5UTR inh 5.0, Bfl-1 A1 inh 0.4 and Beta apoptosis 0.5.
For Clc1ccc(CSc2nnnn2-c2ccc3c(c2)OCO3)c(Cl)c1 the results were CSC inhib 82.3*, Mdm2-MdmX inh 29.8, aSyn 5UTR inh 16.3, Bfl-1 A1 inh 0.6 and Beta apoptosis 0.1.
`CC1CCCC(NC(=O)CCC(=O)NCc2ccccc2)C1C` (stereo not drawn) gave CSC inhib -2.1, Mdm2-MdmX inh 3.4, aSyn 5UTR inh 6.4 and Bfl-1 A1 inh -0.4.
`CC(=O)C1=C(C)NC(SCC(=O)c2ccc(Cl)cc2Cl)=C(C#N)C1c1ccco1` (stereo not drawn) gave CSC inhib 22.5, Mdm2-MdmX inh 24.9, aSyn 5UTR inh -19.4, Bfl-1 A1 inh -0.3 and Beta apoptosis 104.6*.
`Nc1nc(Nc2ccccc2)nc(NCc2ccccc2)c1[N+](=O)[O-]` gave CSC inhib 57.4, Mdm2-MdmX inh 19.0, aSyn 5UTR inh 84.2*, Bfl-1 A1 inh 0.3 and Beta apoptosis 7.3.
